Assay outcomes from PubChem BioAssay.
IMPase cell inh = membrane-permeable compound that blocks inositol monophosphatase. P97697. CHO-M1 cells, IP1 accumulation, HTRF TR-FRET ratio. inhibition (IP1 accumulation), % at 46.1 µM. 120,000 tested, under 10 active; active means well fitted curve in the direction sought with a large enough effect in the signal ratio, not every such curve was filed as active; inconclusive means small, poorly fitted or top-dose-only effect, or a change in a side signal; inactive means no such curve, though single readings can be large or run the other way; the % refers to the signal ratio;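 further: cells stimulated with carbachol in lithium chloride buffer; plate controls were DMSO basal wells for no effect and reference inhibitor wells for full effect; higher means more IMPase inhibition seen as more IP1 and lower FRET ratio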
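Measured: the HTRF emission ratio (665/620 nm) plus the 620 nm donor channel, each fitted to the Hill equation to give AC50. Cells were CHO-M1 given compounds up to 46 uM and a 30 min carbachol stimulation at 37C.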
ALDH1A1 inh = ALDH1A1 (human) enzyme inhibition | P00352 | Purified ALDH1A1, NADH fluorescence, propionaldehyde substrate | Potency, µM (titrated, usually from 75.3 µM), without a hit: top-dose activity, negative = inhibition, usual class: inhibitors | 7.3% of 220,000 active;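 further: potency means the concentration at half of the fitted maximal effect; plate controls were no enzyme wells and a reference inhibitor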
Target sequence (P00352 whole entry, looked up): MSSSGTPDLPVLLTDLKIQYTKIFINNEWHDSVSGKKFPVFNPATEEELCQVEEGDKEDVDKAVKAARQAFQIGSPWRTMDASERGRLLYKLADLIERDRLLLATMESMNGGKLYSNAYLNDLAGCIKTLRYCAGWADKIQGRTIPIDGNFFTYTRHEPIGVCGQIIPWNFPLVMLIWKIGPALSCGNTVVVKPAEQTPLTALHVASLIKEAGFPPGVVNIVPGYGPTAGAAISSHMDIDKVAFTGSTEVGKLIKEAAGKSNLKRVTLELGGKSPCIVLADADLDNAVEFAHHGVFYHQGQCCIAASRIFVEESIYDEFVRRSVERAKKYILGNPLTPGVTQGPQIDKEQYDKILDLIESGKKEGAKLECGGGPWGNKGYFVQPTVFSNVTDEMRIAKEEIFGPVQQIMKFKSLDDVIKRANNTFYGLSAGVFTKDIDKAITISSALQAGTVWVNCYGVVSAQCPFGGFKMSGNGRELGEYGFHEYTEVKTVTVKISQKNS
HPGD inh = HPGD (human) dehydrogenase inhibition. purified HPGD, NADH fluorescence kinetic, PGE2 substrate. P15428. 4.3% of 150,000 active. Potency, µM, inactives show at the top dose activity change, negative = inhibition, most hits filed as inhibitors. AID 894; further: potency means the concentration at half of the fitted maximal effect
Target sequence (P15428 whole entry, looked up): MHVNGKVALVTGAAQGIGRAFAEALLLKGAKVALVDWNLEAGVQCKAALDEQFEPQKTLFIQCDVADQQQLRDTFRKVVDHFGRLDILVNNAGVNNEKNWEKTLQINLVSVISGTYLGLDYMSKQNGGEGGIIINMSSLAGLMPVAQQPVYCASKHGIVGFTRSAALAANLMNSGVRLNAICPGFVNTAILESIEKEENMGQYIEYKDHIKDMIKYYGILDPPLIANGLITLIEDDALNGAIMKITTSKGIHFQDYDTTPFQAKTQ
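20 nM HPGD preincubated 15 min at room temperature with compound in 50 mM Tris-HCl pH 8, 0.01% Tween 20. Started with 1 mM NAD+ and 30 uM prostaglandin E2; NADH fluorescence (360/450 nm) read 5 times over 30-s intervals, last minus first.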
IMPase Li cell = IMPase inhibition in cells with lithium potentiation | CHO-M1 cells, IP1 TR-FRET (IP-One), carbachol + lithium | Potency, µM (highest dose often 59.4 µM), inactives show at the highest dose activity, negative = IMPase inhibition, actives largely listed as inhibitors | 0.35% of 210,000 active | AID 1457; active means well fitted inhibition curve with a large enough effect; inconclusive means small, poorly fitted or top-dose-only effect; inactive means no such curve, though single readings can be large or run the other way;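 further: IP1 builds up when IMPase is blocked and the TR-FRET signal falls; potency means the concentration at half of the fitted maximal effect; plate controls were basal vehicle for no effect and high inhibitor control for full effect; nearly all actives have a fitted effect of over 50% in size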
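CHO cells stably expressing M1 receptor (2000/well, cultured 16–30 h) treated 30 min at 37C with compound plus low lithium. Cytosolic IP1 by TR-FRET (665/620 ratio and 620 channel) after 10 min lysis; AC50 by Hill fit.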
PNC inhibitor = perinucleolar compartment assembly inhibition | PC3M PTB-GFP, PNC prevalence imaging, 16 h; stronger effect = lower value | activity change (PNC), negative = inhibition, % at 10 µM | 3.1% of 140,000 active | AID 2417;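 active means readout at or below -70, meaning at least 70% loss of cells showing the perinucleolar compartment, a nuclear body marking cancer cells; inconclusive means readout between -30 and a set limit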;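 further: plate controls were DMSO wells for no effect and camptothecin positive control wells for full effect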
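PC3M cells stably expressing PTB-GFP, 750–1000 cells/well, treated 16 h at 37 °C with compound (23 nl of library stock), in duplicate. After paraformaldehyde fixation and Hoechst stain, imaged at 20x; PNC prevalence scored by image analysis.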
The depositor's hits bear a star; ? = inconclusive; nt = no result given; [ ] = remark or other dose. This is a sample that favours compounds with a hit; in the whole collection about 11% have one here. Unless noted, the call rests on the fitted dose curve; in most records, active means well fitted inhibition curve with a large enough effect (not every such curve was filed as active); inconclusive means small, poorly fitted or top-dose-only effect, or another doubt; inactive means no such curve, though single readings can be large or run the other way. Unless noted, on the % scale 0 is the no-effect control and ±100 the full control effect.

SMILES	IMPase cell inh	ALDH1A1 inh	HPGD inh	IMPase Li cell	PNC inhibitor
CC(C)(C)c1ccc(/C=C/C(=O)N2CCOCC2)cc1	nt	?	25µM*	4%	177
COCCNC(=S)NNc1ccccc1[N+](=O)[O-]	nt	25µM*	nt	8%	nt
COCCNS(=O)(=O)c1ccc(OCC(=O)OC)c(Cl)c1	-11	-4%	-10%	16%[38.3 µM]	-6
Cc1cc(C)c2c(=O)n(CC(=O)NCCCN3CCN(c4ccccc4F)CC3)sc2n1	12	3.5µM*	?	50%[38.3 µM]	-10
Cc1cc2nc3[nH]c4c(Cl)cc(Cl)cc4c3nc2cc1C	nt	-8%[13.5 µM]	-7%	-3%	nt
Clc1ccc(CSCCc2ccncc2)cc1Cl	nt	18%[13.5 µM]	-9%	2%	nt
Cc1cc(/C=C2\SC(=S)N(Cc3ccco3)C2=O)c(C)n1-c1ccccc1	nt	0.089µM*	?	6%	-22
O=C(Nc1ccc(Cl)cc1)C1CCC(CNS(=O)(=O)c2ccc(Br)s2)CC1 (configuration not stated)	15	nt	nt	nt	nt
CCCNC(=O)CCSc1nc(-c2ccc3c(c2)OCO3)cc(C(F)(F)F)n1	7	nt	nt	nt	nt
COc1cc(/C=N\NC(=O)C2CC3C=CC2C3)ccc1O (configuration not stated)	nt	5%	-17%	1%	?
CC1CN(S(=O)(=O)c2ccc(NC(=O)c3cc(-c4ccccc4O)n[nH]3)cc2)CC(C)O1 (configuration not stated)	15	5%	14µM*	7%[38.3 µM]	5
CCc1c(C)sc(NC(=O)c2noc(C)c2[N+](=O)[O-])c1C#N	nt	18µM*	nt	-6%	nt
COCCCN(C(=S)Nc1c(C)cc(C)cc1C)C(C)c1ccccn1 (configuration not stated)	nt	8%	nt	10%	nt
N#CC1=C(N)Oc2cc3ccccc3cc2C1c1cccnc1 (configuration not stated)	5	14µM*	28µM*	17%[38.3 µM]	-90*
O=C(CP(=O)(c1ccccc1)c1ccccc1)N/N=C/c1cc(Br)cc(Br)c1O	-11	-2%	0.14µM*	0%	-30
CCOC(=O)C1(C)C=C(Nc2ccc(O)cc2)C(=O)N1c1ccc(O)cc1 (configuration not stated)	nt	3.5µM*	-6%	10%	-12
CCOc1ccc(-c2n[nH]c(=S)o2)cc1	nt	?	nt	-23%	nt
CCOC(=O)C1=C(Cc2ccc(Cl)cc2)C(=O)c2ccccc2C1=O	-4	?	3.5µM*	28%[38.3 µM]	51
CCC1CCC(c2nnc(-c3ccc([N+](=O)[O-])cc3)o2)CC1 (configuration not stated)	3	11µM*	-4%	21%	?
CN(C)S(=O)(=O)c1cccc(NC(=O)c2cc3ccccc3o2)c1	3	?	-10%	23%[38.3 µM]	?
COc1ccc(C(C)=O)cc1COC(=O)CCCN1C(=O)c2ccccc2C1=O	nt	3.5µM*	nt	6%	nt
CN(C)c1ccc(C(=O)N2CC(=O)N(CCc3ccccc3)C(=O)C2)cc1	1	6.3µM*	?	17%[38.3 µM]	-2
O=C(C[n+]1cn(C(F)F)c2ccccc21)c1ccc(OC(F)F)cc1	nt	9.5µM*	nt	-5%	nt
Oc1cc(O)cc(/C=C\c2ccc(O)c(O)c2)c1	10	nt	nt	nt	nt
C/C(Cn1cnc([N+](=O)[O-])n1)=N\NC(=O)c1ccc(Br)cc1	nt	14µM*	-12%	-7%	5
SMILES	IMPase cell inh	ALDH1A1 inh	HPGD inh	IMPase Li cell	PNC inhibitor
CC(=O)Nc1ccc(NC(=O)CSc2ccc(C)cc2)cc1	1	2%	-9%	19%[38.3 µM]	-7
COc1ccc(-n2c(=O)cnc3cnc(N4CCN(C)CC4)nc32)cc1	nt	20%	nt	-9%	nt
Cc1ccc(C2=NN3C(C2)c2ccccc2OC32C(=O)Nc3ccccc32)cc1 (configuration not stated)	10	?	-24%	42%[38.3 µM]	-8
CN(CCc1ccccn1)C1CC(=O)N(c2ccc(Cl)cc2)C1=O (configuration not stated)	-1	25µM*	-22%	0%[38.3 µM]	6
C[C@H](CCC(=O)NCC(=O)O)C1CC[C@H]2C3CC[C@@H]4C[C@H](O)CC[C@]4(C)C3C[C@H](O)[C@]12C (some centres not stated)	nt	4%	nt	1%	nt
C[C@H]1CC[C@@H]2N(C1)C[C@H]1[C@@H]3C[C@H]4[C@@H](C/C(=N\O)[C@H]5C[C@@H](O)CC[C@@]54C)[C@@H]3CC[C@H]1[C@]2(C)O	nt	4%	-6%	24%	nt
CC1(C)CC(=O)c2sc(NS(=O)(=O)c3ccc(F)cc3)nc2C1	nt	?	nt	-24%	nt
CCC(=O)Nc1ccc(S(=O)(=O)N2CCOCC2)cc1	-7	2%	-5%	25%[38.3 µM]	-80*
C=C(C)CSC1=C(C#N)C(c2ccsc2)CC(=O)N1 (configuration not stated)	21	16µM*	-19%	14%[38.3 µM]	18
Clc1ccc(Sc2cnc3ccccc3n2)cc1	-26	-4%	-7%	?	37
Cc1ccc(C(=O)O[C@H](C(=O)O)[C@@H](OC(=O)c2ccc(C)cc2)C(=O)O)cc1 (tested in a mixture with another compound)	nt	-1%	-6%	5%	nt
O=C(CSc1nnc(-c2ccccc2)o1)N1CCCc2ccccc21	7	nt	nt	nt	nt
CC1=C(C)CC(C(=O)N2CCN(Cc3ccccc3)CC2)C(C(=O)O)C1 (configuration not stated)	-4	14µM*	-6%	19%[38.3 µM]	30
C[C@@H](c1ccccc1)N1C(=O)[C@H]2[C@@H]3[C@H](O)[C@H](O)CC(=O)[C@H]3CC[C@H]2C1=O	nt	0%[13.5 µM]	nt	nt	nt
Cn1c(=O)c2ncn(CC(=O)NCCC3=CCCCC3)c2n(C)c1=O	-6	?	-15%	12%	-100*
O=C(CSc1ncn(-c2ccccc2)n1)Nc1nccs1	3	16%	8%	36%[38.3 µM]	-2
O=C(c1ccccc1)c1ccc(N2CCOCC2)c(F)c1	1	-2%	25µM*	-1%[38.3 µM]	?
CC(=O)Nc1cccc(NC(=O)c2cc3ccccc3o2)c1	5	-4%	-4%	-4%[38.3 µM]	-27
COc1cccc([C@@H]2Oc3ccc(OC)cc3C(=O)[C@H]2OC(=O)NS(=O)(=O)c2ccc(C)cc2)c1	nt	4%	-8%	18%	nt
C=CCN1CCc2c(cc(O)c(O)c2Cl)[C@H](c2ccccc2)C1	7	nt	nt	nt	nt
CCCCCCCCCCS(=O)(=O)N/N=C/c1ccc(O)cc1	4	13µM*	-25%	15%	-3
COc1ccccc1-c1ccc(NC2CCCCC2)nn1	4	-5%	7.1µM*	13%	108
COc1ccc(-n2c(C)cc(/C=C3/SC(=S)N(C)C3=O)c2C)cc1	nt	1µM*	-10%	5%	?
Cc1ccc(C)c(NC(=S)N/N=C/C(C)c2ccccc2)c1 (configuration not stated)	nt	?	nt	12%	nt
Cc1ccc(C)c(S(=O)(=O)Nc2nc3ccc(S(N)(=O)=O)cc3s2)c1	nt	6%	nt	-6%	nt
COc1cccc(Cn2c(=O)c(-c3cccs3)nc3cnc(N4CCOCC4)nc32)c1	nt	?	nt	-7%	nt
